Source: PubChem BioAssay (The Scripps Research Institute Molecular Screening Center)
MITF inh – MITF inhibitors, primary screen, biochemical, AlphaScreen, human. Microphthalmia-associated transcription factor (Homo sapiens), O75030. AlphaScreen MITF homodimerization, bead proximity signal. inhibition, % at 2.6 µM. hit rate 0.91% among 650,000. AID 1259374, 2018; in the data active = inhibition above about 50%;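 note: 0% = vehicle wells with protein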
Target sequence (O75030 whole entry, looked up): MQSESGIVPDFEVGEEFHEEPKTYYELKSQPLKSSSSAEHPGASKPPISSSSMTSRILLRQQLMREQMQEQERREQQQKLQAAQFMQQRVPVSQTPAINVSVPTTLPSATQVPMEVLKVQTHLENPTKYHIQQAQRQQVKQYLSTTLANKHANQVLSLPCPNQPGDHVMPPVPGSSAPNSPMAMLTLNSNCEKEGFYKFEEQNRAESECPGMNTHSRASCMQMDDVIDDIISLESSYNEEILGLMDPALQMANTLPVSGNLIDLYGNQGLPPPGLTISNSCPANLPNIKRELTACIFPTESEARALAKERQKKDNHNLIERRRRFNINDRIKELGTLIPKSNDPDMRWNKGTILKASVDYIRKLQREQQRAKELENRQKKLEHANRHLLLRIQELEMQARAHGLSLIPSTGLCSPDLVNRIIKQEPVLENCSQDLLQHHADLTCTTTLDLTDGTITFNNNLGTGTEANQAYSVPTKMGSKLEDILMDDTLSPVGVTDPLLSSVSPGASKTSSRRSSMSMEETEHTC
GPR151 ag – activators of human GPR151, primary screen, cell-based, PathHunter beta-arrestin, luminescence; PathHunter beta-arrestin GPR151 cells; activation, % at 11.2 µM; hit rate 1% among 650,000; AID 1508602, 2020; in the data active = activation above about 4.9%;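 note: 0% = median of compound wells and 100% = cells with positive control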
FBW7 act – FBW7 E3 ligase activators, primary screen, biochemical, AlphaScreen, human; F-box/WD repeat-containing protein 7 (Homo sapiens), Q969H0; AID 1259310, 2017; normalized activity (activation), % at 26.1 µM; AlphaScreen FBW7–phospho-cyclin E peptide binding, activator screen; hit rate 0.13% among 650,000; in the data active = normalized activity above about 1.9%;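 note: purified mutant Fbw7 with reduced substrate affinity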
TEAD-YAP block – TEAD-YAP interaction inhibition, primary screen, TEAD-YAP interaction inhibitor project, luminescence, HEK-TIYL cells | inhibition, % at 9.12 µM | TEAD-Gal4/YAP UAS-luciferase luminescence | AID 1259422, 2018 | hit rate 1.4% among 640,000; in the data active = inhibition above about 32%;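 note: 0% = median of test compound wells and 100% = reference inhibitor wells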
* = called active by the depositor; . = no result shown. An excerpt weighted towards active compounds, which were near 3.5% of everything screened.

SMILES | MITF inh | GPR151 ag | FBW7 act | TEAD-YAP block
CN(Cc1ncc[nH]1)C(=O)CN1Cc2ccccc2OC(c2ccccc2F)C1 (stereo not drawn) | -0.1 | -0.2 | 0.1 | 5.8
COc1cccc(C(=O)NCc2nc(-c3cccc(C)c3)no2)c1OC | -0.9 | -1.7 | -0.1 | -3.2
O=C1/C(=C\c2cn(-c3ccccc3)nc2-c2ccc(F)cc2)C(C(F)(F)F)=NN1c1ccccc1 | -4.2 | 1.4 | -0.1 | 0.7
COc1cccc(CC2=NOC(C(=O)N(Cc3c(C)nn(C)c3C)C3CC3)C2)c1 (stereo not drawn) | 1.4 | 2.0 | 0.0 | -15.6
c1ccc2cc(-c3cnc4ccc(NCCCN5CCOCC5)nn34)ccc2c1 | -18.8 | 0.6 | -0.5 | -6.3
O=C(O)C1CCCCC1C(=O)N1CCN(c2ccc(Cl)cc2)CC1 (stereo not drawn) | 0.8 | 0.4 | -0.1 | -6.8
O=C(Nc1cccc(O)c1)c1cc(-c2ccc3c(c2)OCO3)on1 | -1.2 | -5.5 | -0.1 | 97.2*
CCc1ccc(C2=CC(c3cccc(OC)c3)n3ncnc3N2)cc1 (stereo not drawn) | 13.9 | -1.6 | 0.3 | 30.2
CCOC(=O)c1ccc(NC(=O)CC2S/C(=N/N=C3\CSC(=O)N3)NC2=O)cc1 (stereo not drawn) | 25.2 | -0.9 | -1.7 | 5.7
O=C(Nc1ccc2nc3n(c(=O)c2c1)CCCCC3)c1c(F)ccc([N+](=O)[O-])c1F | 9.1 | 0.1 | 0.0 | 36.2*
Cc1ccn(CC(=O)N2CCC(C3(C)NC(=O)N(Cc4ccc(F)cc4)C3=O)CC2)n1 (stereo not drawn) | -2.1 | -0.5 | -0.1 | 3.6
COc1ccc(C)cc1NC(=O)NCc1cc(C)n(C)n1 | -0.1 | 1.0 | 0.0 | 34.6*
Cc1ccc(S(=O)Cc2ccc(C(=O)N3CCN(c4ccccc4)CC3)o2)cc1 (stereo not drawn) | 2.5 | 0.4 | 0.1 | 49.7*
COc1cc(Br)ccc1-n1c(=O)c2ccccc2c2ccccc2c1=O | 21.9 | -1.1 | 0.6 | -5.1
CCN1CCN(CCCN2C(=S)N(c3ccc(Cl)cc3)C(=O)C2CC(=O)Nc2ccc(OC)cc2)CC1 (stereo not drawn) | 0.1 | -0.1 | 0.9 | -2.3
Oc1cccc(-c2cnn3c(NCCc4ccccn4)ccnc23)c1 | -12.7 | 0.1 | -0.4 | 84.7*
CCN(Cc1ccccc1)C(=O)c1sc2nc3n(c(=O)c2c1C)CCCC3 | 10.4 | 1.5 | 0.6 | 37.2*
CCCNc1ncnc2c1nc(Nc1ccncc1)n2C(C)C | 5.0 | -0.6 | 0.5 | -10.4
O=C(Oc1ccc(NS(=O)(=O)c2ccccc2)c2ccccc12)c1ccccc1 | -2.7 | 0.2 | 0.2 | 76.5*
COc1ccc(CCNC(=S)Nc2ccc(S(=O)(=O)N3CCCC3)cc2)cc1OC | 13.7 | -0.4 | -0.1 | -1.0
CCOC(=O)c1ccc(NC(=O)c2cn(CCC#N)nc2-c2ccc(F)cc2)cc1 | 2.2 | -0.3 | 0.1 | 1.5
Cc1nc(SCC(=O)Nc2cc(C(N)=O)cc(C(N)=O)c2)c2c(C)c(C)sc2n1 | -5.3 | 0.4 | 15.6* | -3.6
O=C(CSc1nnc2ccc(-c3cccnc3)nn12)N1CCCc2ccccc21 | 7.8 | -0.9 | 1.9* | 0.1
CCCCC[C@@H](O)CC[C@H]1[C@H](O)CC(=O)[C@@H]1CCCCCCC(=O)O | 22.5 | 1.9 | . | .
O=C(N/N=C/c1ccccc1)C1COc2ccccc2O1 (stereo not drawn) | -0.3 | 2.7 | -0.1 | 37.3*
SMILES | MITF inh | GPR151 ag | FBW7 act | TEAD-YAP block
O=C(Nc1noc2ncccc12)c1ccccc1Cl | -6.4 | -4.2 | -0.5 | 94.4*
CC(C)[C@@H](CO)Nc1ccnc2c(-c3ccccc3F)cnn12 | 10.1 | 2.6 | 0.1 | 55.6*
CC(=O)c1cccc(NC(=O)c2cc3c(=O)n4cccc(C)c4nc3n2C)c1 | 2.0 | -0.7 | 0.0 | 4.9
CCCCc1ccc(NC(=O)CSc2nc3[nH]ncc3c(=O)[nH]2)cc1 | 9.6 | 3.3 | 0.2 | 4.5
CCOC(=O)c1ccc(Nc2cc(C)nc(-c3ccccc3)n2)cc1 | 6.9 | 2.9 | 0.0 | 39.5*
Cc1ccc(C(=O)c2oc3cc(N)ccc3c2C)cc1 | -5.8 | -1.1 | 0.0 | -20.3
COc1ccc(-c2csc(=Nc3ccc4[nH]c(=O)[nH]c4c3)n2C)cc1 | 8.1 | -0.1 | -0.2 | -22.1
O=C(/C=C/Nc1ccc(F)cc1F)c1cccs1 | 30.1 | 0.5 | 0.5 | 73.4*
Brc1ccc(CSc2nn3cnnc3s2)cc1 | -9.7 | 0.4 | 0.0 | 52.7*
CCc1cccc(C)c1NC(=O)CSc1nnc2ccccn12 | 3.5 | 1.6 | -0.1 | 7.4
CCOC(=O)c1sc(NC(=O)Cn2nc(C)c([N+](=O)[O-])c2C)c(C(=O)OCC)c1C | 4.0 | 0.1 | -0.5 | -5.8
CN1NC2(CCCC2)NC1=S | -6.8 | 0.6 | 0.0 | -4.7
C/C(=N/NC(=O)c1ccc(O)cc1)c1cccs1 | 17.7 | -0.1 | 0.4 | -28.8
CCOC(=O)c1cc(NC(=O)CSc2nc3ccccc3[nH]2)ccc1Cl | 7.2 | 1.9 | 0.2 | 2.2
COc1ccc(/C=C2/c3ccccc3-c3nc4ccccc4cc32)cc1OC | 8.2 | 1.5 | 0.1 | -10.8
O=C1CCCN1CCCNc1nc(Nc2ccc(N3CCOCC3)cc2)nc2c1ncn2-c1ccsc1 | -1.2 | -0.9 | -0.3 | 59.5*
c1ccc(Oc2nc(NCCN3CCOCC3)c3ncn(-c4ccccc4)c3n2)cc1 | 20.5 | 0.8 | 0.2 | 34.1*
COc1ccc(N2C(=O)CSC2c2cccc([N+](=O)[O-])c2)c(OC)c1 (stereo not drawn) | -4.0 | -0.5 | -0.4 | 46.3*
COCCNC(=O)CNC(=O)c1nn(-c2ccc(OC)c(Cl)c2)c(=O)c2ccccc12 | 9.5 | 0.1 | 0.0 | -6.8
O=C(CN1CCN(C(=O)c2c(F)cccc2Cl)CC1)c1ccco1 | 7.7 | 2.6 | 0.1 | -6.6
COCC(C)n1c(C)cc(C(=O)COC(=O)c2cccc(C)c2C)c1C (stereo not drawn) | 7.3 | -0.5 | -0.1 | 46.5*
Nc1nc(NCCOc2ccccc2)cc(-c2csc3ccccc23)n1 | -0.2 | 0.7 | 0.1 | 41.9*
COc1ccccc1NC(=O)c1cc2ccccc2o/c1=N\c1sc2c(c1C#N)CCCC2 | -10.8 | 0.2 | 0.0 | -1.1
COc1ccccc1NC(=O)c1ccc(F)c([N+](=O)[O-])c1 | -4.5 | -0.5 | -0.2 | -17.6
O=C(CSc1nc2ccccc2c2nc(-c3ccccc3)nn12)c1ccc(O)c(O)c1 | 24.0 | 1.5 | -0.5 | 43.9*
CC(C)(C)n1cc(-c2cnc3ccccc3n2)cn1 | 9.3 | -7.6 | 0.3 | 77.6*
CCCCn1c(CNC(=O)COc2ccccc2)nnc1SC(C)C(=O)Nc1sc2c(c1C(=O)OCC)CCC2 (stereo not drawn) | 6.4 | -0.5 | 0.3 | 3.8
O=C(O)COc1ccc(S(=O)(=O)Nc2ccc(Cl)cc2)cc1 | 5.2 | 1.8 | 0.4 | -18.1
COc1ccccc1/C=C(\NC(=O)c1ccccc1)C(=O)Nc1cccc(O)c1 | 20.4 | -1.7 | 0.1 | 40.5*
NC(C(=O)Nc1ccc(-c2ncnc3[nH]ccc23)cc1)c1ccc(Cl)cc1 (stereo not drawn) | 16.9 | -0.1 | 0.1 | 57.5*
